Measurements: PubChem BioAssay (NCI)
The panel holds about 79,000 compounds, 15% with a hit somewhere; the sample as a whole holds those more often. Calls of active or inactive are those of the source. No stated cut-off is given here; in the data, active means growth inhibition above about 70%; inactive means the rest.

Experiments:
[1] = NCI Yeast Anticancer Drug Screen. Data for the rad50 strain (AID 155);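 further: 0% = growth of vehicle-only cultures of the same strain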; conditions: S. cerevisiae rad50 strain growth inhibition; at 50.0 µM; active compounds read high
In short: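 A DNA repair-deficient yeast mutant serves as the test organism; compound-induced growth inhibition is calculated against vehicle-treated cells.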

[2] = NCI Yeast Anticancer Drug Screen. Data for the mec2-1 strain (AID 157); conditions: S. cerevisiae mec2-1 strain, at 50.0 µM, active compounds read high
In short: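 Readout is yeast growth inhibition, normalised to vehicle-treated controls, in the mec2-1 strain exposed to compound.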

[3] = NCI Yeast Anticancer Drug Screen. Data for the sgs1 mgt1 strain (AID 161);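 further: 0% = growth of cultures given vehicle only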; conditions: S. cerevisiae sgs1 mgt1 strain, at 50.0 µM, active compounds read high
In short: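 Yeast cells carrying a defined DNA-repair defect were exposed to test compounds. Growth inhibition was measured relative to vehicle-treated controls.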

[4] = NCI Yeast Anticancer Drug Screen. Data for the cln2 rad14 strain (AID 165);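 further: 0% = growth equal to vehicle treated cultures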; conditions: S. cerevisiae cln2 rad14 strain, at 50.0 µM, active compounds read high
In short: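 Relative to vehicle controls, growth inhibition of compound-treated cln2 rad14 yeast was recorded.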

[5] = NCI Yeast Anticancer Drug Screen. Data for the bub3 strain (AID 167); conditions: S. cerevisiae bub3 mutant strain, at 50.0 µM, active compounds read high
In short: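 Inhibition values come from growth of compound-treated mutant yeast normalised to vehicle-treated controls.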

[6] = NCI Yeast Anticancer Drug Screen. Data for the mlh1 rad18 strain (AID 175); conditions: S. cerevisiae mlh1 rad18 strain growth inhibition; at 50.0 µM; active compounds read high
In short: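 Test agents were incubated with a yeast strain of defined genotype (DNA damage repair defect). Inhibition of growth was derived by comparison with vehicle-exposed cultures.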

Measured: growth inhibition

CCCCCCC(/C=N/Nc1ccccn1)=C\c1ccccc1
inactive: [1] -5.05% | [2] -0.95% | [3] 2.55% | [4] -7.6% | [5] -4.1% | [6] -21.9%

N#CC(C#N)=CNC(=S)Nc1ccc(S(=O)(=O)Nc2nccs2)cc1
inactive: [1] -24.7% | [2] -35.8% | [3] -13.4% | [4] 4.85% | [5] -3.05% | [6] -3.65%

O=C(N/N=C/c1ccc(Br)cc1)N/N=C/c1ccc(Br)cc1
inactive: [1] -13.5% | [2] -15.7% | [3] -6.45% | [4] 11.4% | [5] -5.05% | [6] -12.8%

Cc1ccccc1N1C(=O)/C(=C/c2ccc(N(CCC#N)CCC#N)cc2)N=C1c1cc([N+](=O)[O-])ccc1Cl
inactive: [1] 4.65% | [2] 1.7% | [3] 26.1% | [4] 7.1% | [5] -1.7% | [6] 6.2%

COC(=O)c1cc(-c2ccncc2)[nH]c(=O)c1C#N
inactive: [1] -5.05% | [2] -32.1% | [3] -33.9% | [4] -18.1% | [5] -15.2% | [6] -19.9%

Cc1cc([N+](C)(C)C)c(C(C)C)cc1O
inactive: [1] -0.45% | [2] 5.7% | [3] 6.25% | [4] 9.55% | [5] 11% | [6] 0.25%

N#CC1(C(c2cccc3ccccc23)c2cccc3ccc4ccccc4c23)CC(=O)OC1=O (configuration not stated)
inactive: [1] 5.25% | [2] -11.4% | [3] 14.1% | [4] 12.1% | [5] -2.55% | [6] 9.65%

CC12CCC3C(CCC4CC(OC5CCCCO5)CCC43C)C1CC/C2=C/C#N (configuration not stated)
inactive: [1] 29.4% | [2] -7.5% | [3] 10.1% | [4] 10.3% | [5] 1.75% | [6] -2.65%

CCCCCCCN1C(=O)C(O)(c2ccc(C3(O)C(=O)N(CCCCCCC)c4ccccc43)s2)c2ccccc21 (configuration not stated)
inactive: [1] 9.35% | [2] 10.9% | [3] 4.9% | [4] 10.2% | [5] 9.7% | [6] 14.6%

CC(C)(C)OC(=O)c1cccc(Br)c1
inactive: [1] -8.1% | [2] -12.8% | [3] -4.55% | [4] 15.2% | [5] 12.8% | [6] 11.1%

CCC(=O)C(CC)c1ccccc1OC (configuration not stated)
inactive: [1] 8.75% | [2] -8.35% | [3] 4.65% | [4] 16.5% | [5] 5.45% | [6] 15%

CC(=O)N(C(C)=O)n1c(-c2ccccc2)n[nH]c1=O
inactive: [1] -7.55% | [2] -17.9% | [3] -14.3% | [4] 13.1% | [5] -10.1% | [6] 2.45%

C=CC(O)C(C)C (configuration not stated)
inactive: [1] 10.7% | [2] -8.35% | [3] -2.55% | [4] -2.95% | [5] -1.55% | [6] 3.1%

C=NNC(=O)c1ccncc1
inactive: [1] -10.4% | [2] -6.1% | [3] 6.4% | [4] -37.5% | [5] 12.8% | [6] 5.9%

CC(C)CC(NS(=O)(=O)Cc1ccccc1)C(=O)NN (configuration not stated)
inactive: [1] -26.9% | [2] -13.6% | [3] -3.85% | [4] 11.2% | [5] 7.5% | [6] -22.1%

O=C(Nc1ccc(Br)cc1)Oc1ccc(Cl)cc1C(=O)c1ccccc1
inactive: [1] 38% | [2] 8.5% | [3] 19.1% | [4] 29.5% | [5] 41.8% | [6] 20.5%

CCN(/C=C/C=C(C#N)C#N)CC
inactive: [1] 6.05% | [2] -5.3% | [3] -9.05% | [4] -15.8% | [5] 6.35% | [6] -12.7%

O=C(O)c1cc(Cl)c(Cl)s1
inactive: [1] 13.2% | [2] -20.1% | [3] 16.7% | [4] -68.9% | [5] -18.3% | [6] -1.9%

c1ccc(-c2cc3ccccc3c(-c3ccccc3)c2-c2ccccc2)cc1
inactive: [1] -18.6% | [2] -1.75% | [3] -4.8% | [4] -1.85% | [5] -2.65% | [6] -15.9%

O=C(NCCc1c[nH]c2ccccc12)C1CC1
inactive: [1] -40% | [2] 16.6% | [3] -14.8% | [4] -32.2% | [5] 7.05% | [6] -25.9%

COc1ccc(N=C(N)N=C(N)N)cc1
inactive: [1] -3.3% | [2] -2% | [3] -6.9% | [4] 8.2% | [5] -2.65% | [6] 0%

CC(O)C(=O)OCCOc1ccccc1 (configuration not stated)
inactive: [1] 12.7% | [2] -6.3% | [3] -3.05% | [4] 5.5% | [5] -14.3% | [6] -140%

CCOc1ccc2c(c1)nc1ccccc1[n+]2C
inactive: [1] 21.6% | [2] 15.4% | [3] 22% | [4] 25.5% | [5] 52.4% | [6] 39.9%

CCCCCCCCCC[N+](C)(C)CC(O)CO (configuration not stated)
inactive: [1] -51.8% | [2] 7.9% | [3] 2.2% | [4] 9.45% | [5] -2.85% | [6] -11.3%

NC(=S)SC1=NNC2(C(=O)N1)c1ccccc1-c1ccccc12
inactive: [1] -11.6% | [2] -33.6% | [3] 14.2% | [4] -6.7% | [5] 5.7% | [6] 14.6%

Cn1c(=O)c2c(nc(Br)n2CC(=O)CF)n(C)c1=O
inactive: [1] 13.2% | [2] 10.8% | [3] -3.75% | [4] -24.4% | [5] 8% | [6] 20.4%

CC12CC1CCCC2OC(=O)c1cc([N+](=O)[O-])cc([N+](=O)[O-])c1 (configuration not stated)
inactive: [1] 4.75% | [2] 2.15% | [3] -5.7% | [4] -12.7% | [5] -7.65% | [6] -0.15%

CCCCOc1ccc2nc(C)cc(N/N=C/c3ccc(OC)c4ccccc34)c2c1
inactive: [1] 46.4% | [2] 19.6% | [3] 44.1% | [4] 42.9% | [5] -2.35% | [6] 41.1%

O=P1(c2ccccc2)OCC2=C(c3ccccc3)CC2=C1c1ccccc1 (configuration not stated)
inactive: [1] 16.1% | [2] 12.2% | [3] 4.7% | [4] 10.1% | [5] -2.05% | [6] 19.9%

Cc1onc(-c2ccccc2Cl)c1-c1nc2ccccc2c(=O)o1
active: [1] 94.1% | [2] 97% | [3] 98.5% | [4] 93.2% | [5] 96.8% | [6] 93.5%

Cc1ccc(N2C(=O)ON(c3ccccc3)C2c2ccccc2)cc1 (configuration not stated)
inactive: [1] 3.6% | [2] -5.8% | [3] -4.45% | [4] 5.9% | [5] 12.4% | [6] -15.9%

C=CN1C(=O)NC(C)(CC(C)C)C1=O (configuration not stated)
inactive: [1] -1.15% | [2] -10.2% | [3] -6% | [4] 6.75% | [5] -7.25% | [6] 18.4%

CN(CC1NCCCC1O)C12CC3CC(CC(C3)C1)C2 (configuration not stated)
inactive: [1] 0.5% | [2] -6.65% | [3] 12.4% | [4] 12% | [5] 7% | [6] -4.35%

O=CNNC(=O)Nc1cccc2ccccc12
inactive: [1] -29.9% | [2] -8.85% | [3] -20% | [4] -5.75% | [5] -32.1% | [6] -25.5%

COCC(=O)c1ccc(C#N)cc1
inactive: [1] 4.35% | [2] -20.2% | [3] -7.25% | [4] -39% | [5] 4.45% | [6] 2.2%

CN(C)/N=C\c1ccc([N+](C)(C)C)cc1
inactive: [1] -20.4% | [2] -25.1% | [3] 7.05% | [4] -19.9% | [5] 32.8% | [6] -44.7%

CC(=O)OCC(=O)O[C@@H]1[C@H]2[C@@H](OC(=O)c3ccccc3)[C@@H](C)C[C@]2(O)[C@H](OC(C)=O)[C@@]2(C)C[C@]1(OC(C)=O)C[C@H]1C(=O)C(C)(C)[C@@H](OC(C)=O)[C@@H]12
inactive: [1] -7.35% | [2] 8.2% | [3] -0.3% | [4] -15.3% | [5] 0.3% | [6] -17.8%

CCOC(=O)c1c[nH]c2nc(N)ccc2c1=O
inactive: [1] -3.75% | [2] -0.2% | [3] 9.9% | [4] -16.4% | [5] -0.7% | [6] -5.4%

COC(=O)CCC1CCCC(CCC(=O)OC)C1=O (configuration not stated)
inactive: [1] -4.9% | [2] 4.55% | [3] -17.6% | [4] -6.1% | [5] -1.1% | [6] -3.3%

COC1/C=C/OC2(C)Oc3c(C)c(O)c4c(O)c(c(/C=N/N5CC(C)N(C(=O)c6ccccc6)C(C)C5)c(O)c4c3C2=O)NC(=O)C(C)=C/C=C/C(C)C(O)C(C)C(O)C(C)C(OC(C)=O)C1C (configuration not stated)
inactive: [1] -5.8% | [2] -13.6% | [3] -23.8% | [4] 24.6% | [5] 25.2% | [6] 5.45%

CC(=O)CCC(=O)CC(=O)CCC(=O)Nc1cc(Cl)ccc1Cl
inactive: [1] 15.3% | [2] 24.2% | [3] 19.9% | [4] 31.2% | [5] 2.5% | [6] 6.2%

CCCCCCCCCCCCCCCCCC1=Nc2cc(C)c(C)cc2NC(=O)C1
inactive: [1] -21.7% | [2] -31.6% | [3] -30.1% | [4] 7.35% | [5] -12.8% | [6] -8.1%
